Results from PubChem BioAssay.
“And” between values parts separate entries of the source, which are not always exact repeats. Equal entries are not always repeated. The source made the active and inactive calls.

What was measured:
[1] = anti-His antibody binders, primary screen, artefact control for SMM control protein annotation, biochemical, small-molecule microarray, 635 nm fluorescence (AID 1128); details: anti-His Alexa647 antibody binding, higher = more signal;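 note: score merges feature fluorescence with signal-to-noise for each printed compound spot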
[2] = tested on: Human papillomavirus type 1a E7 protein (residues 1-88); experiment: HPV1a E7 small-molecule binders, primary screen, biochemical, small-molecule microarray, residues 1-88, 635 nm (AID 1129); details: small-molecule microarray binding, fluorescence 635 nm; higher = more signal
[3] = target: Focal adhesion kinase 1 (Homo sapiens) (UniProt Q05397); experiment: small-molecule microarray binders of FAK, primary screen, biochemical, 635/667 nm fluorescence, BSA, DTT (AID 1130); details: PTK2 binding, 635 nm fluorescence, higher = more signal;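 note: composite of spot emission at 667 nm and signal to noise over triplicate slides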
[4] = tested on: Fibrinogen (Alexa647-labelled); experiment: fibrinogen binders on compound microarrays, profiling panel, artefact control for SMM control-protein annotation, biochemical, small-molecule microarray, 635/667 nm fluorescence (AID 1131); details: fibrinogen-A647 binding fluorescence, higher = more signal;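 note: z-score merges 667 nm fluorescence with per-spot signal-to-noise over triplicate slides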
[5] = target: Follistatin (Homo sapiens) (UniProt P19883); experiment: follistatin binders on small-molecule microarrays, primary screen, biochemical, small-molecule microarray, 635/667 nm fluorescence (AID 1132); details: FST binding, 635 nm fluorescence, higher = more signal
[6] = target: Fibroblast growth factor 2 (Homo sapiens) (UniProt P09038); experiment: FGF2 binders on small-molecule microarrays, primary screen, biochemical, small-molecule microarray, 635/667 nm fluorescence (AID 1133); details: small-molecule microarray binding, FGF2, fluorescence 635/667; higher = more signal
[7] = mitochondrial membrane potential change in A549 cells, profiling panel, cell-based, JC-1 fluorescence, basal, 24 h, 100 nL (AID 1138); details: higher = more signal;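 note: A549 lung adenocarcinoma cells under basal conditions with no added stimulus; test concentration not given here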
Lefty1 = Lefty1 binders on small-molecule microarrays, primary screen, biochemical, small-molecule microarray, 635/667 nm fluorescence (AID 1139); details: small-molecule microarray binding, fluorescence 635/667; higher = more signal
[8] = tested on: wheat germ agglutinin (Triticum aestivum), Alexa647-labelled; experiment: wheat germ agglutinin binders on compound microarrays, profiling panel, artefact control for SMM control-protein annotation, biochemical, small-molecule microarray, 635/667 nm fluorescence (AID 1140); details: WGA-A647 binding, 635 nm fluorescence, higher = more signal;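 note: score merges 667 nm feature emission with signal to noise over triplicate slides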
[9] = target: Luciferin 4-monooxygenase (Photinus pyralis) (UniProt P08659); experiment: firefly luciferase enzyme inhibitors, primary screen, biochemical, luminescence, purified enzyme, 2006 set (AID 1141); details: SteadyGlo luminescence, 30 min, higher = more signal, called active from +8 up or from −8 down;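 note: cell-free assay with purified firefly luciferase at 100 ng per well in PBS; test concentration not given here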
Luciferin 4-monooxygenase (Photinus pyralis), sequence (P08659 whole entry, looked up): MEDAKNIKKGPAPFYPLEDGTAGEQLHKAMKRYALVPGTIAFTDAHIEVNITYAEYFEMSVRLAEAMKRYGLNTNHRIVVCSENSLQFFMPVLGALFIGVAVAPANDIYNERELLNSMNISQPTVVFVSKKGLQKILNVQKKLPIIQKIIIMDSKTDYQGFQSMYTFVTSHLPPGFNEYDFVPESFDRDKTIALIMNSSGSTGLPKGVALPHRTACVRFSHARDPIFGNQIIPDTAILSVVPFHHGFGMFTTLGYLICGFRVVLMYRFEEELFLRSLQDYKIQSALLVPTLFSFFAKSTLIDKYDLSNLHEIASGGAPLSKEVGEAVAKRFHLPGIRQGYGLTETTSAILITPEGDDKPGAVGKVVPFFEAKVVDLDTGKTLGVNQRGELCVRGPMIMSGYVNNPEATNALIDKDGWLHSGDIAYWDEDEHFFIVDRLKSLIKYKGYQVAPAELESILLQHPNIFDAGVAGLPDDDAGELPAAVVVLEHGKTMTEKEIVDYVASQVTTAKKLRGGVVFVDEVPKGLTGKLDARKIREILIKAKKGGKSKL

Fibroblast growth factor 2 (Homo sapiens), sequence (P09038 whole entry, looked up): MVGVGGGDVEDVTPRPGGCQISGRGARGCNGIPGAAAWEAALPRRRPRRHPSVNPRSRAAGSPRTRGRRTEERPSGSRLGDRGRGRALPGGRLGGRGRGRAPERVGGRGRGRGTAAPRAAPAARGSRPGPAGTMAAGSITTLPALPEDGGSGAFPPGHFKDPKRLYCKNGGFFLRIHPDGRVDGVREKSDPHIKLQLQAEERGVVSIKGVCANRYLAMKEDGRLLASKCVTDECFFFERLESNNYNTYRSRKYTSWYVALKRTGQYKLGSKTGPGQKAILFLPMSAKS
Follistatin (Homo sapiens), sequence (P19883 whole entry, looked up): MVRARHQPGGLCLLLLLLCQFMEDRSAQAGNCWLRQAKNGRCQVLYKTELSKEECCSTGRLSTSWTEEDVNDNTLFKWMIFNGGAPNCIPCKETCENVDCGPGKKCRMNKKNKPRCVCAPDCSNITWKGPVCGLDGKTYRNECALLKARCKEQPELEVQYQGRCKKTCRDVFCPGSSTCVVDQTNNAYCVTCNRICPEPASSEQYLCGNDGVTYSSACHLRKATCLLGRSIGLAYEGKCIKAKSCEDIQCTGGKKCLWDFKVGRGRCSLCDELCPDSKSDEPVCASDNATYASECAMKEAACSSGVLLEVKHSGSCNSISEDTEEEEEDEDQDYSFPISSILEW
Focal adhesion kinase 1 (Homo sapiens), sequence (Q05397 whole entry, looked up): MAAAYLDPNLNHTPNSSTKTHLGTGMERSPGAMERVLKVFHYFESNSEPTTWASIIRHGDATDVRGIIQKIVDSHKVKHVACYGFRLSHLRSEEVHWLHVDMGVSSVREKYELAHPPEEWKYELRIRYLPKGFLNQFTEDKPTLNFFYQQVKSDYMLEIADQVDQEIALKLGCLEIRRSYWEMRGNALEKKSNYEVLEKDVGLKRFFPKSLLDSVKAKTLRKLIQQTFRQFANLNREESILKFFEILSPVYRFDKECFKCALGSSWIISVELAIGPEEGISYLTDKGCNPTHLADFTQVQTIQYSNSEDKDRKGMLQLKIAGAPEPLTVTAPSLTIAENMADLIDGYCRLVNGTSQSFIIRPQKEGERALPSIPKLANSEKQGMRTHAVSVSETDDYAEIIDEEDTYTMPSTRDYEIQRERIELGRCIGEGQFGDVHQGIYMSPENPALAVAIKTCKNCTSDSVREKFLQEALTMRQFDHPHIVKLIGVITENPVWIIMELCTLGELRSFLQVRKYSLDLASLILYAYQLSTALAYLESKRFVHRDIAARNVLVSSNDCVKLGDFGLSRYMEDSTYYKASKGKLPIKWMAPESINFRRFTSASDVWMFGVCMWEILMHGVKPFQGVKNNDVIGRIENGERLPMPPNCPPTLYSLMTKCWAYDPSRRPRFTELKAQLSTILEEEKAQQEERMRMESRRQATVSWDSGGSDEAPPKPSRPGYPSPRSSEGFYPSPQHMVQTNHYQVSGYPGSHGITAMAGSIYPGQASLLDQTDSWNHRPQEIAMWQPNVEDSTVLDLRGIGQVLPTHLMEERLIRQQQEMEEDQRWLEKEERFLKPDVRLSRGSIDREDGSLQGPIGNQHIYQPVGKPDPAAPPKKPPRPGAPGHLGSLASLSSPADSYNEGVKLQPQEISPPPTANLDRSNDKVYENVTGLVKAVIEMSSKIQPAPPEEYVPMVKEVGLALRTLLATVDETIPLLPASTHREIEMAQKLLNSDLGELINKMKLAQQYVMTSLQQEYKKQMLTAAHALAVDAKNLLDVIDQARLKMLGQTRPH

Row | SMILES | composite z-score [1] | composite z-score [2] | composite z-score [3] | composite z-score [4] | composite z-score [5] | composite z-score [6] | z-score [7] | composite z-score (Lefty1) | composite z-score [8] | z-score [9]
1 | C=C[C@H](C)[C@H](O)c1ccc(O)c2ccccc12 | 2.31 and -0.782 | -0.402 and -0.622 | -0.0703 and -0.493 | -0.22 and -0.58 | 0.0456 and 0.32 | -0.671 and 1.31 | -0.145 and 1.39 | -0.494 and 0.152 | -0.0985 and -0.45 | -1 (inactive) and -2.28 (inactive)
2 | CO[C@H]1COC(=O)CC=C[C@H](C)[C@H](OC)COC(=O)[C@@H](C)COC(=O)CC=C[C@@H]1C | 0.155 and -0.15 | 0.151 and -0.833 | 0.445 and -0.105 | -0.77 and -1.28 | 1.13 and 0.8 | 0.651 and 0.402 | 0.597 and 1.4 | 0.914 and 0.398 | -0.464 and -0.424 | -0.882 (inactive) and -1.16 (inactive)
3 | CCCCCN1CC=CC23O[C@@H]4C=CCCOC(=O)C4[C@H]2C(=O)N(C(C)CO)[C@@H]3C1=O (stereo not given in full) | 1.58 and 0.0947 | -0.367 and -0.292 | -0.0918 and 0.206 | -0.458 and 0.0661 | -0.11 and -0.0282 | -0.387 and -1.17 | -0.449 and -0.859 | 0.178 and 0.382 | 0.138 and -0.194 | 0.328 (inactive) and 0.283 (inactive)
4 | CO[C@H]1COC(=O)CC=C[C@@H](C)COC(=O)[C@@H](OCc2ccccc2)C=C[C@@H]1C | 0.563 | -1.07 | -0.279 | -1.44 | 1.47 | 1.74 | 1.8 | 1.65 | -1.13 | -0.917 (inactive)
5 | CON(C)C(=O)c1nnc2c3ccccc3n(S(=O)(=O)c3ccc(C)cc3)c2n1 | 0.397 and 0.647 | 0.836 and 1.11 | 0.323 and 0.0633 | 0.88 and 0.578 | 0.229 and 0.552 | 0.43 and 1.31 | 0.551 and 0.105 | 0.273 and 0.757 | 0.184 and 0.328 | -0.251 (inactive) and -0.0743 (inactive)
6 | CCOC(=O)[C@H](CC(C)C)NC(=O)CCC1CC(OC(=O)NCc2cccc3ccccc23)CC2(CCCC(COC(=O)NCc3ccccc3)O2)O1 (stereo not given in full) | 0.223 | -0.439 | -0.159 | -1.97 | -0.126 | -0.105 | 0.629 | 0.275 | -0.0551 | 0.529 (inactive)
7 | C=CCN(CCCCC)C(=O)C(c1cccs1)N(C(=O)/C=C\C(=O)O)c1ccc(CCO)cc1 (stereo not given) | -0.206 and -1.12 | -0.502 and -0.625 | -0.279 and -0.0021 | -1.39 and -1.21 | -1.43 and -0.996 | -1.54 and -1.4 | 0.868 and 0.897 | -1.07 and -1.27 | -0.573 and -0.325 | -1.24 (inactive) and -0.887 (inactive)
8 | CC(C)[Si]1(C(C)C)OCc2cc(C3CC3)nc(CCc3ccccc3)c21 | -0.363 and -0.0162 | -0.868 and 0.316 | -0.177 and -0.249 | -0.582 and 0.111 | 0.0259 and 0.303 | -0.329 and 0.0149 | -0.323 and -1.45 | -0.237 and 0.22 | -0.269 and 0.0131 | -0.324 (inactive) and 0.744 (inactive)
9 | CCOC(=O)C[C@H]1[C@H](OC(=O)c2ccccc2-c2ccccc2)[C@@H](NC(=O)Cc2ccc(OC)cc2)c2cc(OCCCO)ccc2N1C(=O)Cc1ccc(OC)cc1 | -0.109 and -0.161 | 0.8 and -0.925 | 0.14 and -0.217 | 0.325 and 0.237 | 0.214 and -0.173 | -0.0463 and -0.423 | 1.91 and 0.598 | 0.517 and -0.0509 | 0.484 and -0.261 | -1 (inactive) and 0.591 (inactive)
10 | COC(=O)C1=C(C)N(Cc2ccccc2)[C@]23O[C@](C(=O)OC)(C(=O)N2[C@@H]1c1ccccc1)[C@H]1C(=O)N(c2ccccc2)C(=O)[C@H]13 | 0.798 and 0.258 | 1.12 and 0.575 | 0.277 and 0.0443 | 0.77 and 0.267 | 0.516 and 1.01 | 0.562 and 0.626 | 0.6 and 0.565 | 0.477 and 1.27 | 1.07 and 0.541 | -0.207 (inactive) and -0.978 (inactive)
11 | CN1C(=O)C2CC=C([C@H]3Oc4ccccc4S(=O)(=O)N4CCC[C@@H]34)CC2C1=O (stereo not given in full) | 0.009 and -0.183 | -0.984 and -0.409 | 0.285 and 0.14 | 0.0887 and -1.25 | -0.375 and -0.417 | -0.19 and -0.132 | -0.719 and -0.239 | -0.499 and 0.192 | -0.213 and -1.39 | 0.156 (inactive) and 0.737 (inactive)
12 | CCOC(=O)[C@H](Cc1ccccc1)NC(=O)CCC1CC(OC(=O)NCc2cccc3ccccc23)CC2(CCCC(COC(=O)NCCCN3CCCC3=O)O2)O1 (stereo not given in full) | 0.903 | 1.05 | 0.222 | 0.951 | 0.625 | 0.467 | 1.21 | 0.539 | 0.0826 | 0.782 (inactive)
13 | C=CCN(CCCC)C(=O)C1N(CCOCCO)C(=O)C2C(C(=O)O)C3C=CC21O3 (stereo not given) | 1.11 and -1.66 | -0.741 and -0.901 | -0.619 and -0.291 | -1.43 and -0.885 | -0.817 and -1.32 | -1.68 and -1.4 | -0.409 and -0.724 | -1.6 and -2.23 | -0.557 and -0.16 | 0.694 (inactive) and 0.806 (inactive)
14 | COC(=O)c1c2oc(c1C(=O)OC)C(=O)N[C@@H](Cc1ccccc1)Cn1cc(nn1)C1(CCCCC1)NC(=O)N[C@H](CO)CC2 | 2.15 and -0.277 | 1.09 and 0.558 | 0.105 and 0.0367 | 1.01 and 0.223 | 1.38 and 0.484 | 1.41 and 0.184 | 1.53 and 3.28 | 0.956 and 0.506 | 0.462 and -0.0588 | -1.19 (inactive) and -0.739 (inactive)
